# Test results taken from PubChem BioAssay (NCI).
# About 83,000 compounds went through this panel and 20% of them were active in at least one assay; those are over-represented in the sample as a whole.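 Negative percent growth values reflect cell death: -40 means 40% of the cells present at the start died, and -100 means all died.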 Calls of active or inactive are those of the source. The calls were made as follows: active = growth percent below 10; inactive = the rest.
# Tested on: HL-60(TB) leukemia
# Assay: NCI-60 one-dose screen, 48 h (100 = growth as untreated, 0 = no growth, -100 = all killed)
# Conditions: 10 µM unless noted
row,Structure (SMILES),growth
1,CCn1cc(/C=C2\Oc3cc(OCC#N)ccc3C2=O)c2cc(OC)ccc21,-31% (active)
2,COc1cc(NC(C)CCCN)c2nc(C)ccc2c1Oc1ccc(F)cc1 (centres undefined),87.9% (inactive)
3,N#Cc1c(NCc2ccccc2I)sc2c1CCCCC2,100% (inactive)
4,O=C1c2ccccc2C(=O)c2c(O)c(Cl)cc(O)c21,122% (inactive)
5,COc1ccc2c(c1)/C(=C\c1sc(=S)[nH]c1O)C(C(=O)O)=N2,101% (inactive)
6,CC(C)(C)CC(C)(C)Nc1c(-c2ccc(C(F)(F)F)cc2)nc2cnccn12,79.4% (inactive)
7,O=C(O)CCN1C(=O)/C(=C/C(Cl)=C/c2ccccc2)SC1=S,5.78% (active)
8,S=c1[nH]nc(-c2cc3ccc2CCc2ccc(cc2)CC3)n1C1CC1,106% (inactive)
9,COc1ccc(/C(C)=C(\c2ccc(Cl)cc2)c2ccc(OCCN3CCCC3)cc2)cc1F,0.205% (active)
10,CN1Cc2c(cc(CN3CCCCC3)n2C)C(c2ccc(Br)cc2)C1 (centres undefined),83.8% (inactive)
11,Oc1cc(Cl)ccc1Cc1ccc(Cl)cc1O,41.4% (inactive)
12,O=C1CC[C@H](c2ccc(O)c3c2C(=O)[C@@H]2O[C@@H]2C3=O)c2cccc(O)c21,-20.5% (active)
13,Cc1ccc(CC(=O)O)c(C)c1,98% (inactive)
14,O=C(CCc1nnco1)c1nc2ccc([N+](=O)[O-])cc2[nH]1,120% (inactive)
